{
  "source": "PubChem BioAssay AID1479144",
  "about": "(National Center for Advancing Translational Sciences (NCATS), 2020)",
  "note": "Records with an inconclusive call do not appear. Entries that show only a call come without a potency. Values without a mark were called inactive. Activity calls are given as the source filed them. Calls follow the shape of the full dose curve.",
  "data": [
    {"experiment": "Confirmatory qHTS for Vero E6 cytotoxicity: counterscreen for inhibitors of SARS-S pseudo-typed particle cell entry", "settings": "cell viability; series mostly up to 57.1 µM", "values": [
      {"smiles": "CC(C)OC(=O)OCOP(=O)(CO[C@H](C)Cn1cnc2c(N)ncnc21)OCOC(=O)OC(C)C", "Potency": "inactive"},
      {"smiles": "CCC(C)(C)C(=O)O[C@H]1C[C@@H](C)C=C2C=C[C@H](C)[C@H](CC[C@@H]3C[C@@H](O)CC(=O)O3)[C@H]21", "Potency": "5.41 µM (active)"},
      {"smiles": "CN1CCC(=C2c3ccccc3CCc3sccc32)CC1", "Potency": "inactive"},
      {"smiles": "O=c1ccc2ccccc2o1", "Potency": "inactive"},
      {"smiles": "CCCCCCNC(=O)n1cc(F)c(=O)[nH]c1=O", "Potency": "inactive"},
      {"smiles": "O=C(Nc1ccc([N+](=O)[O-])cc1Cl)c1cc(Cl)ccc1O", "Potency": "0.857 µM (active)"},
      {"smiles": "OCCN1CCN(CC/C=C2/c3ccccc3Sc3ccc(C(F)(F)F)cc32)CC1", "Potency": "inactive"},
      {"smiles": "CC[C@H](C)C(=O)O[C@H]1C[C@@H](C)C=C2C=C[C@H](C)[C@H](CC[C@@H]3C[C@@H](O)CC(=O)O3)[C@H]21", "Potency": "9.61 µM (active)"},
      {"smiles": "CC(=O)OCC1=C(C(=O)O)N2C(=O)[C@@H](NC(=O)Cc3cccs3)[C@H]2SC1", "Potency": "inactive"},
      {"smiles": "COc1cc(N)c(Cl)cc1C(=O)NC1CCN(CCCOc2ccc(F)cc2)CC1OC", "note": "(stereo not drawn)", "Potency": "inactive"},
      {"smiles": "COc1cc([C@@H]2c3cc4c(cc3C(O[C@@H]3O[C@@H]5CO[C@@H](c6cccs6)OC5[C@H](O)[C@H]3O)C3COC(=O)[C@@H]32)OCO4)cc(OC)c1O", "note": "(stereo partly drawn)", "Potency": "24.1 µM (active)"},
      {"smiles": "Cc1nnc(C(=O)NC(C)(C)c2nc(C(=O)NCc3ccc(F)cc3)c(O)c(=O)n2C)o1", "Potency": "inactive"},
      {"smiles": "C=CC(=O)Nc1cc(Nc2nccc(-c3cn(C)c4ccccc34)n2)c(OC)cc1N(C)CCN(C)C", "Potency": "13.6 µM (active)"},
      {"smiles": "CCCN1C[C@H](C)[C@@H](O)[C@](C)(O)[C@@H](CC)OC(=O)[C@H](C)[C@@H](O[C@H]2C[C@@](C)(OC)[C@@H](O)[C@H](C)O2)C(C)[C@@H](O[C@@H]2O[C@H](C)C[C@H](N(C)C)[C@H]2O)[C@](C)(O)C[C@H]1C", "note": "(stereo partly drawn)", "Potency": "inactive"},
      {"smiles": "Cc1nn(C)c2c1C(c1ccccc1F)=NCC(=O)N2C", "Potency": "inactive"},
      {"smiles": "Cc1cc(-n2c(=O)[nH]c(=O)n(C)c2=O)ccc1Oc1ccc(S(=O)(=O)C(F)(F)F)cc1", "Potency": "inactive"},
      {"smiles": "C[C@H]1[C@H](OC(=O)CCC(=O)O)O[C@@H]2O[C@@]3(C)CC[C@H]4[C@H](C)CC[C@@H]1[C@@]24OO3", "Potency": "inactive"},
      {"smiles": "CCc1c2c(nc3ccc(OC(=O)N4CCC(N5CCCCC5)CC4)cc13)-c1cc3c(c(=O)n1C2)COC(=O)[C@]3(O)CC", "Potency": "inactive"},
      {"smiles": "COc1c(OCCCN2CCOCC2)ccc2c3n(c(=NC(=O)c4cnc(N)nc4)nc12)CCN3", "activity change, negative = cytotoxicity": "-8.49% [at 11.2 µM]"},
      {"smiles": "CCCCN=C(N)N=C(N)N", "Potency": "inactive"},
      {"smiles": "C=CC1(C)CC(=O)C2(O)C(C)(O1)C(OC(C)=O)C(OC(=O)CCN(C)C)C1C(C)(C)CCC(O)C12C", "note": "(stereo not drawn)", "Potency": "inactive"},
      {"smiles": "CC(C)OC(=O)[C@H](C)N[P@](=O)(CO[C@H](C)Cn1cnc2c(N)ncnc21)Oc1ccccc1", "Potency": "inactive"},
      {"smiles": "CN(C/C=C/c1ccccc1)Cc1cccc2ccccc12", "Potency": "inactive"},
      {"smiles": "CCn1cc(C(=O)O)c(=O)c2cc(F)c(N3CCNC(C)C3)c(F)c21", "note": "(stereo not drawn)", "Potency": "inactive"},
      {"smiles": "CN(C)CCOC(c1ccccc1)c1ccc(Br)cc1", "note": "(stereo not drawn)", "Potency": "inactive"},
      {"smiles": "CN(C)CCC=C1c2ccccc2C(C)(C)c2ccccc21", "Potency": "inactive"},
      {"smiles": "CC[C@@]1(O)C(=O)OCc2c1cc1n(c2=O)Cc2cc3c([N+](=O)[O-])cccc3nc2-1", "Potency": "3.93 µM (active)"},
      {"smiles": "COc1cc(NS(C)(=O)=O)ccc1Nc1c2ccccc2nc2ccccc12", "Potency": "12.1 µM (active)"},
      {"smiles": "CCCCCCCCCCCCCC[n+]1ccc(C)cc1", "Potency": "4.29 µM (active)"},
      {"smiles": "C[n+]1c2cc(N)ccc2cc2ccc(N)cc21", "note": "(tested in a mixture with another compound)", "Potency": "10.8 µM (active)"},
      {"smiles": "O=C(O)c1cc(O)c2c(c1)[C@H]([C@H]1c3cc(C(=O)O)cc(O)c3C(=O)c3c(O[C@@H]4O[C@H](CO)[C@@H](O)[C@H](O)[C@H]4O)cccc31)c1cccc(O[C@@H]3O[C@H](CO)[C@@H](O)[C@H](O)[C@H]3O)c1C2=O", "Potency": "inactive"},
      {"smiles": "CC(CN(C)C)CN1c2ccccc2CCc2ccccc21", "note": "(stereo not drawn)", "Potency": "inactive"},
      {"smiles": "CC(=O)Oc1ccccc1C(=O)Nc1ncc([N+](=O)[O-])s1", "Potency": "9.61 µM (active)"}
    ]}
  ]
}
